Source: PubChem BioAssay
“And” between values parts separate entries of the source, which are not always exact repeats. Equal entries are not always repeated. The source holds several records for some structures; these can differ, active in one and inactive in another. The source made the active and inactive calls.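 How the source made its calls: active means compounds whose cell count with miR-34 switched on is under 0.7 times the count with it off; inactive means the rest.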

Assay: sensitizers of A549 cells to miR-34 induction, primary screen, imaging, A549 dox-inducible miR-34, nuclei and caspase counts (AID 1347080); further: test concentration not given here
Conditions: A549 miR-34 inducible, Hoechst nuclei count, 48 h; stronger effect = lower value; cell number ratio, induced over uninduced

SMILES | fold change
O=C(/C=C/c1c(C(=O)O)[nH]c2cc(Cl)cc(Cl)c12)Nc1ccccc1 | 0.942 (inactive)
C[C@H](NC(=O)c1sccc1OCc1ccc(Cl)cc1)c1ccccc1 | 1.09 (inactive)
CNC(=O)[C@H]1O[C@@H](n2cnc3c(NCc4cccc(I)c4)nc(Cl)nc32)[C@H](O)[C@@H]1O | 0.954 (inactive)
COc1cc(SC)ccc1C(=O)N1CCC(Cc2ccccc2)CC1 | 1.03 (inactive) and 0.864 (inactive)
N#C/C(=C(/N)Sc1ccc(N)cc1)c1ccccc1C(F)(F)F | 0.944 (inactive)
COc1ccc(-c2oc3cc(OC)ccc3c2C(=O)c2ccc(C#N)cc2)cc1 | 0.933 (inactive)
Oc1cc(O)cc(/C=C/c2ccc(O)c(O)c2)c1 | 1.12 (inactive) and 0.813 (inactive) and 0.863 (inactive)
O=Nc1c(-c2c(O)[nH]c3ccccc23)[nH]c2ccccc12 | 1.02 (inactive) and 0.941 (inactive) and 1.27 (inactive)
CN(CCOc1ccc(-c2ccc3c(c2)OCO3)cc1C(C)(C)C)CC(=O)O | 0.865 (inactive)
FC(F)(F)c1ccc(/C=C/c2nc(COc3ccc(CCCCn4ccnn4)cc3)co2)cc1 | 1.08 (inactive)
C=CCc1cccc(/C=N/NC(=O)CN2CCN(Cc3ccccc3)CC2)c1O | 1.09 (inactive) and 0.918 (inactive) and 0.982 (inactive)
C[C@@H](N)C1CCC(C(=O)Nc2ccncc2)CC1 (stereo partly drawn) | 0.864 (inactive) and 0.892 (inactive)
Cc1cccc(C#Cc2ccccc2)n1 | 1.16 (inactive) and 0.932 (inactive) and 0.863 (inactive)
Nc1nccc(-c2ccc3noc(-c4ccc(Cl)cc4)c3c2)n1 | 0.777 (inactive)
Nc1ncnc2c1ncn2[C@@H]1O[C@H](CO)C[C@H]1O | 0.951 (inactive)
NC(=O)c1ccc(-c2nc(-c3ccc4c(c3)OCCO4)c(-c3ccccn3)[nH]2)cc1 | 0.947 (inactive) and 0.907 (inactive)
CC(C)N(CCC(=O)c1ccc2ccccc2c1)Cc1ccccc1 | 1.13 (inactive) and 0.795 (inactive) and 0.953 (inactive)

SMILES | fold change
COc1ccc(Nc2nccc(NCCO)n2)cc1 | 0.983 (inactive) and 0.953 (inactive)
CC(C)(C)/[N+]([O-])=C/c1ccc(S(=O)(=O)O)cc1S(=O)(=O)O | 1.35 (inactive)
CC(C)c1onc(-c2c(Cl)cccc2Cl)c1COc1ccc(/C=C/c2cccc(C(=O)O)c2)c(Cl)c1 | 0.989 (inactive)
COc1cc2c(cc1O)CC[C@@H]1[C@@H]2CC[C@]2(C)[C@@H](O)CC[C@@H]12 | 1.15 (inactive) and 1.13 (inactive)
Cc1ccccc1C(=O)c1ccc(Nc2ccc(Br)cc2N)cc1Cl | 0.938 (inactive)
N#C/C(=C\c1ccc(O)c(O)c1)C(=O)NCc1ccccc1 | 1.1 (inactive) and 0.928 (inactive)
CCOC(=O)C(C)Oc1cccc2c(=O)n(CC(=O)Nc3ccc4c(c3)OCCO4)ccc12 (stereo not drawn) | 0.916 (inactive) and 0.854 (inactive)
CC(C)C[C@@H](C(=O)N[C@H](C(=O)OC1CCCC1)c1ccccc1)[C@H](O)C(=O)NO | 1 (inactive)
O=c1ncccn1[C@@H]1O[C@H](CO)[C@@H](O)[C@H]1O | 1 (inactive)
Clc1ccc(-c2nc3sccn3c2/C=N/OCc2ccc(Cl)c(Cl)c2)cc1 | 0.906 (inactive) and 0.897 (inactive)
O=S(=O)(NCCNC/C=C/c1ccc(Br)cc1)c1cccc2cnccc12 | 0.909 (inactive) and 1.06 (inactive)
Oc1ccc(Nc2nc(-c3ccc(Cl)cc3)cs2)cc1 | 0.947 (inactive) and 0.904 (inactive) and 0.869 (inactive)
CCCC[C@@H](C=O)NC(=O)[C@H](CC(C)C)NC(=O)OCc1ccccc1 | 0.927 (inactive) and 0.862 (inactive)
O=C(c1ccc(Nc2nccc(-c3cc4ccccc4s3)n2)cc1)N1CCC(N2CCCC2)CC1 | 1.04 (inactive) and 1.02 (inactive)
Cc1ccc(S(=O)(=O)/C=C/C#N)cc1 | 1.22 (inactive) and 0.866 (inactive) and 0.568 (active)
CC(C)(Sc1ccc(CCN(CCCCC2CCCCC2)C(=O)NC2CCCCC2)cc1)C(=O)O | 0.945 (inactive) and 0.954 (inactive) and 0.926 (inactive)
